Laboratory results from PubChem BioAssay (Tox21).
Several values for one entry are separate records, joined by “and”; a condition that tells them apart may be missing. Identical values can stand only once. Records with an inconclusive call do not appear. Some structures have more than one record in an assay (separate samples or runs), and their calls can disagree. Activity calls are given as the source filed them. The call rests on the fitted dose curve; in most records, active means well fitted curve in the direction sought with a large enough effect in the repeat runs; inconclusive means weak or mixed curves; inactive means no such curve, though single readings can be large; an effect the other way counts as inactive or inconclusive.

Legend:
[1] = A CellTox Green Cytotoxicity Assay to monitor cytotoxicity in HEK293 cells - 8 hour (AID 1224884); conditions: CellTox Green fluorescence; series mostly up to 76.8 µM; further: nearly all actives have a fitted effect of over 35% in size; further: potency means the concentration at half of the fitted maximal effect
Procedure, shortened: (§1)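 Seeding of HEK293 cells together with cytotoxicity dye preceded a 5 h incubation at 37 C/5% CO2. Test compounds in DMSO were then added and fluorescence monitored across 40 h.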

[2] = qHTS RealTime-Glo MT Cell Viability Assay in HepG2 cells - 16 hour (AID 1224885); conditions: RealTime-Glo luminescence; series mostly up to 76.8 µM; further: nearly all actives have a fitted effect of over 50% in size
Procedure, shortened: (§2)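 HepG2 cells were seeded at 600 cells/well together with NanoLuc luciferase and a cell-permeant prosubstrate, preincubated 5 h at 37 C/5% CO2, then pin-dosed with compounds in DMSO. Nonlytic luminescence from viable cells was read at each time point.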

[3] = qHTS RealTime-Glo MT Cell Viability Assay in HEK293 cells - 24 hour (AID 1224886); conditions: RealTime-Glo luminescence; series mostly up to 76.8 µM; further: nearly all actives have a fitted effect of over 50% in size; further: potency means the concentration at half of the fitted maximal effect
Procedure, shortened: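 HEK293 cells were seeded at 600 cells/well together with NanoLuc luciferase and cell-permeant prosubstrate, preincubated 5 h at 37 C/5% CO2, then given compound in DMSO by pintool. Luminescence from viable-cell prosubstrate reduction was read repeatedly over 40 h.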

[4] = qHTS RealTime-Glo MT Cell Viability Assay in HEK293 cells - 8 hour (AID 1224887); conditions: RealTime-Glo luminescence; series mostly up to 76.8 µM; further: top concentration of the series differs between compounds; nearly all actives have a fitted effect of over 50% in size
Procedure, shortened: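 Tox21 screen in HEK293 using RealTime-Glo MT chemistry, with cells and reagent co-dispensed. Luminescence proportional to viable cell number was captured at intervals during 40 h compound exposure at 37 C.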

[5] = qHTS RealTime-Glo MT Cell Viability Assay in HepG2 cells - 0 hour (AID 1224889); conditions: RealTime-Glo luminescence; series mostly up to 76.8 µM; further: nearly all actives have a fitted effect of over 50% in size
Procedure, shortened: as §2

[6] = A CellTox Green Cytotoxicity Assay to monitor cytotoxicity in HepG2 cells - 8 hour (AID 1224890); conditions: CellTox Green fluorescence; series mostly up to 76.8 µM; further: nearly all actives have a fitted effect of over 45% in size; further: potency means the concentration at half of the fitted maximal effect
Procedure, shortened: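 Nonlytic assay: viable cells exclude the dye, so fluorescence scales with cell death. HepG2 at 600 cells/well, compounds added after 5 h, signal read across 40 h.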

[7] = qHTS assay to identify small molecule antagonists of the androgen receptor (AR) signaling pathway using the MDA cell line in the presence of 0.5 nM R1881 - cell viability counter screen (AID 1259242); conditions: MDA-kb2 viability, CellTiter-Fluor protease fluorescence, 16 h; series mostly up to 92.4 µM; further: nearly all actives have a fitted effect of over 45% in size
Procedure, shortened: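 R1881 at 0.5 nM final stimulated MDA-kb2 cells during 16 hr compound treatment at 37C. Cytotoxicity read: CellTiter-Fluor fluorescence after 30 min.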

[8] = qHTS assay to identify small molecule antagonists of the estrogen receptor alpha (ER-alpha) signaling pathway using the BG1 cell line in the presence of 0.1 nM 17-beta-estradiol - cell viability counter screen (AID 1259241); conditions: VM7Luc4E2 (BG1) viability, CellTiter-Fluor protease, 22 h, 0.1 nM estradiol agonist added; series mostly up to 92.4 µM; further: nearly all actives have a fitted effect of over 40% in size
Procedure, shortened: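 VM7Luc4E2 cells (endogenous ER-alpha, 4×ERE-luciferase), hormone-starved 5 days in charcoal-stripped FBS, were treated with compounds plus 0.1 nM 17beta-estradiol for 22 hr at 37C; viability read in same wells as CellTiter-Fluor live-cell protease fluorescence.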

[9] = A CellTox Green Cytotoxicity Assay to monitor cytotoxicity in HEK293 cells - 16 hour (AID 1224888); conditions: CellTox Green fluorescence; series mostly up to 76.8 µM; further: nearly all actives have a fitted effect of over 35% in size
Procedure, shortened: as §1

[10] = biological target: Androgen receptor (Homo sapiens) (UniProt P10275); assay: qHTS assay to identify small molecule antagonists of the androgen receptor (AR) signaling pathway using the MDA cell line in the presence of 0.5 nM R1881 (AID 1259243); conditions: MDA-kb2 MMTV-luciferase, R1881 0.5 nM, 16 h; series mostly up to 92.4 µM; further: nearly all actives have a fitted effect of over 50% in size; further: potency means the concentration at half of the fitted maximal effect
Sequence of Androgen receptor (Homo sapiens) (P10275 whole entry, looked up): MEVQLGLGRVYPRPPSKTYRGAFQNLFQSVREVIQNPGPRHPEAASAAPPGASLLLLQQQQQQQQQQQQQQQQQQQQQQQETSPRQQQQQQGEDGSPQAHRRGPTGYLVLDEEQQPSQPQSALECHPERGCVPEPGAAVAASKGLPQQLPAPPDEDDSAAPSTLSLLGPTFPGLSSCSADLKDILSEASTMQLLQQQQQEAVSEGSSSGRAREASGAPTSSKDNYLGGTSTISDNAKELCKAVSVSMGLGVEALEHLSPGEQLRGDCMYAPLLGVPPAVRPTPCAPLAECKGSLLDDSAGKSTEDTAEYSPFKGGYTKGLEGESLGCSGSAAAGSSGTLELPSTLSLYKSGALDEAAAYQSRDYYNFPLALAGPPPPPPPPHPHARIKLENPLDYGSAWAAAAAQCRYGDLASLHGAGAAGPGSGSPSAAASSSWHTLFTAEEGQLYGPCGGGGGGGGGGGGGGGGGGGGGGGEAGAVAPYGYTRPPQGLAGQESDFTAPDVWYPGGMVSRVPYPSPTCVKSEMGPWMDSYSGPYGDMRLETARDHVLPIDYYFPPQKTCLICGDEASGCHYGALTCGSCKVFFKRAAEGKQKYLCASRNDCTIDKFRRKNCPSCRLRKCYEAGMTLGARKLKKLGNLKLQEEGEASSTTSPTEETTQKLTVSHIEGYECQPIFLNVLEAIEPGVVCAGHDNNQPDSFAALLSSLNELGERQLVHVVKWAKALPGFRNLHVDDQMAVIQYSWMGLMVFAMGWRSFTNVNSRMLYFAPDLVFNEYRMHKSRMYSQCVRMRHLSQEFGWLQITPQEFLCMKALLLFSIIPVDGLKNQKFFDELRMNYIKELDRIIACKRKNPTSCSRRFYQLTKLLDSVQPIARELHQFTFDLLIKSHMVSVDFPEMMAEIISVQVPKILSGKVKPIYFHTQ
Procedure, shortened: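 We exposed MDA-kb2 cells to compounds under 0.5 nM R1881 stimulation for 16 hr at 37C and quantified MMTV-driven luciferase by luminescence.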

Measured: Potency

CN(C)CCO
not listed: [8] | [9] | [10]
inactive: all other assays above

O=S(=O)(c1ccc(O)cc1)c1ccc(O)cc1
not listed: [9] | [10]
inactive: all other assays above

CCCCCCCCCCCC#N
inactive and 45.2 µM (active): [1]
inactive and 40.3 µM (active): [6]
not listed: [9] | [10]
inactive: all other assays above

Cc1ccc(N)cc1Cl
not listed: [2] | [10]
inactive: all other assays above

BrCCBr
not listed: [8] | [10]
inactive: all other assays above

Nc1c(Cl)c(Cl)nc(C(=O)O)c1Cl
not listed: [9] | [10]
inactive: all other assays above

Clc1cccc(Cl)c1Cl
not listed: [9] | [10]
inactive: all other assays above

CCCCN(CC)C(=O)SCCC
not listed: [8] | [9]
inactive: all other assays above

CCCN(CCC)N=O
not listed: [9] | [10]
inactive: all other assays above

COCCl
22.7 µM (active) and inactive: [1]
not listed: [8]
inactive: all other assays above

CCC(C)(CC)c1cc(NC(=O)c2c(OC)cccc2OC)on1
not listed: [8] | [10]
inactive: all other assays above

CC(C)OC(=O)Nc1ccccc1
not listed: [9] | [10]
inactive: all other assays above

CC(C)(C)OOC(=O)c1ccccc1
not listed: [4] | [10]
inactive: all other assays above

NCC(O)c1ccc(O)cc1 (stereo not drawn)
not listed: [2] | [10]
inactive: all other assays above

[N-]=[N+]=[N-]
41.8 µM (active) and inactive: [10]
not listed: [9]
inactive: all other assays above

O=[N+]([O-])c1ccc(Oc2ccc(Cl)cc2Cl)cc1
inactive: [1] | [2] | [5] | [6] | [7]

CCCCN(CCCC)SN(C)C(=O)Oc1cccc2c1OC(C)(C)C2
inactive: [1] | [2] | [9] | [5] | [6] | [7]

COC(=O)NC(=S)Nc1ccccc1NC(=S)NC(=O)OC
not listed: [9] | [10]
inactive: all other assays above

CCOP(=S)(OCC)SCCSCC
not listed: [8] | [10]
inactive: all other assays above

O=c1[nH]c2ccccc2c(=O)o1
not listed: [2] | [8] | [10]
inactive: all other assays above

CC1OC(C)OC(C)O1 (stereo not drawn)
inactive: [1] | [3] | [4] | [5] | [6] | [7]

Cc1ccc(N)cc1N
not listed: [2] | [10]
inactive: all other assays above

CCC[N+](=O)[O-]
not listed: [2] | [8] | [10]
inactive: all other assays above

C1CN2CCN1CC2
inactive and 21.9 µM (active): [1]
inactive: [3] | [4] | [5] | [8] | [7]
inactive and 24.5 µM (active): [6]

O=c1n(Cl)c(=O)n(Cl)c(=O)n1Cl
not listed: [2] | [10]
inactive: all other assays above

CCCC1COC(Cn2cncn2)(c2ccc(Cl)cc2Cl)O1 (stereo not drawn)
inactive: [1] | [5] | [6] | [8] | [7]
active: [3] 25 µM and 24.5 µM | [10] 31.2 µM and 30.6 µM

c1ccc2c(c1)Oc1ccccc1O2
not listed: [2] | [9] | [10]
inactive: all other assays above

CCCN(CCC)c1c([N+](=O)[O-])cc(C(F)(F)F)cc1[N+](=O)[O-]
1.23 µM (active) and inactive: [1]
not listed: [2] | [4]
inactive: all other assays above

CCc1cccc(C)c1N(C(=O)CCl)C(C)COC (stereo not drawn)
not listed: [2] | [9] | [10]
inactive: all other assays above

Cc1ccccc1O
inactive: [1] | [3] | [4] | [5] | [6] | [7]

CC(C)C1(C)N=C(c2nc3ccccc3cc2C(=O)O)NC1=O (stereo not drawn)
inactive: [1] | [3] | [4] | [5] | [6] | [7]

O=c1[nH]c(=O)[nH]c(=O)[nH]1
not listed: [2] | [9]
inactive: all other assays above

CC(C)(Cl)Cl
inactive: [1] | [3] | [4] | [5] | [6] | [7]

Nc1ccc(Br)cc1
not listed: [2] | [8] | [10]
inactive: all other assays above

Cn1cc(-c2ccccc2)c(=O)c(-c2cccc(C(F)(F)F)c2)c1
inactive: [1] | [3] | [4] | [6] | [7]

Cc1cc(Cl)ccc1O
not listed: [2] | [9] | [10]
inactive: all other assays above

c1cc2c3c(cccc3c1)CC2
inactive and 49 µM (active): [1]
not listed: [2] | [9]
inactive: all other assays above

CCN(CC)c1ccccc1
not listed: [2]
inactive: all other assays above

CC(NC(C)(C)C)C(=O)c1cccc(Cl)c1 (stereo not drawn)
not listed: [2] | [9] | [10]
inactive: all other assays above

Nc1ccc(Cc2ccc(N)cc2)cc1
not listed: [2] | [9] | [10]
inactive: all other assays above

CCNc1nc(NC(C)C)nc(SC)n1
not listed: [2] | [8]
inactive: all other assays above

CC(C#N)CCC#N (stereo not drawn)
not listed: [2] | [8] | [10]
inactive: all other assays above

Clc1ccccc1Cl
not listed: [2] | [9] | [10]
inactive: all other assays above

CC(C)NC(=O)N1CC(=O)N(c2cc(Cl)cc(Cl)c2)C1=O
not listed: [2] | [8] | [10]
inactive: all other assays above

c1ccc2c(c1)oc1ccccc12
not listed: [2] | [10]
inactive: all other assays above

COC(=O)NS(=O)(=O)c1ccc(N)cc1
not listed: [2] | [8] | [10]
inactive: all other assays above

O=C(O)c1ccccn1
not listed: [2] | [9] | [10]
inactive: all other assays above

CC(C)=C[C@@H]1[C@@H](C(=O)OCc2coc(Cc3ccccc3)c2)C1(C)C
not listed: [2] | [10]
inactive: all other assays above

Oc1ccccc1Cl
not listed: [2] | [9] | [10]
inactive: all other assays above

O=[N+]([O-])c1ccc([As](=O)(O)O)cc1
not listed: [2] | [8] | [10]
inactive: all other assays above

c1ccc(-c2ccccc2)cc1
not listed: [2] | [9]
inactive: all other assays above

O=C(NC(=O)c1c(F)cccc1F)Nc1cc(Cl)c(OC(F)(F)C(F)C(F)(F)F)cc1Cl (stereo not drawn)
active: [10] 19.3 µM and 26.6 µM
not listed: [2] | [8]
inactive: all other assays above

C[C@]12CC[C@H]3[C@@H](CC[C@@]45O[C@@H]4C(O)=C(C#N)C[C@]35C)[C@@H]1CC[C@@H]2O
not listed: [2] | [9] | [10]
inactive: all other assays above

CCC12COCN1COC2
inactive: [1] | [3] | [4] | [5] | [6] | [7]

CC(=O)C=C(C)C
not listed: [2] | [10]
inactive: all other assays above

NCCc1ccc(O)cc1
not listed: [2] | [9] | [10]
inactive: all other assays above
